Test results from PubChem BioAssay (NCI).
The panel holds about 83,000 compounds, 20% with a hit somewhere; the sample as a whole holds those more often.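 Method: cells in 96-well plates; compound added at one concentration; 48 h incubation; percent growth measured; values under 10 scored active.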 Unmarked numbers belong to inactive results. Calls of active or inactive are those of the source.

Columns and labels:
Assay in all cases: NCI-60 one-dose screen, 48 h (100 = growth as untreated, 0 = no growth, -100 = all killed)
Conditions in all cases: 10 µM
[1] = system: T-47D breast
[2] = system: BT-549 breast
[3] = system: MDA-MB-435 melanoma
[4] = system: SW-620 colon
[5] = system: MCF7 breast
[6] = system: HCT-116 colon
[7] = system: HCC-2998 colon
[8] = system: KM12 colon
[9] = system: MDA-MB-468 breast

| SMILES | growth [1] | growth [2] | growth [3] | growth [4] | growth [5] | growth [6] | growth [7] | growth [8] | growth [9] |
| --- | --- | --- | --- | --- | --- | --- | --- | --- | --- |
| CCCCSc1nc(Nc2ccc(/C(C)=N/NC(N)=S)cc2)c(C#N)c(-c2ccccc2)n1 | 45.9% | 31.1% | 65.4% | 56.8% | 30.7% | 24.6% | 53.1% | 72.4% | -28.4% (active) |
| COc1ccc([C@H]2C(C(=O)c3ccc(Cl)cc3)C3(N[C@@H]2c2ccccc2)C(=O)Nc2ccc(Cl)cc23)cc1 (some centres not stated) | 9.93% (active) | 7.71% (active) | -57.5% (active) | 4.15% (active) | -4.24% (active) | 2.1% (active) | -59.3% (active) | -23.4% (active) | -3.62% (active) |
| O=C(c1ccc(Cl)cc1)C1[C@H](c2ccc(Br)cc2)[C@@H](c2ccccc2)NC12C(=O)Nc1ccc(Br)cc12 (some centres not stated) | -54% (active) | -73.3% (active) | -88.8% (active) | -71.6% (active) | -43.3% (active) | 1.39% (active) | -98.5% (active) | -50.8% (active) | -98.9% (active) |
| O=[N+]([O-])c1ccc(-c2nc(-c3ccccc3)c(-c3ccccc3)n2-c2ccc(S(=O)(=O)Nc3ncccn3)cc2)cc1 | 10.2% | 10.7% | 46.5% | 51.1% | 29.3% | 30.6% | 42.9% | 30.8% | 40% |
| COc1cccc2nc(Nc3ccc(F)c(NC(=O)c4ccc(CN5CCN(C)CC5)c(C(F)(F)F)c4)c3)ccc12 | 22% | 82.6% | -69.3% (active) | -63% (active) | -61.3% (active) | 1.84% (active) | -94.5% (active) | -22.2% (active) | -48.9% (active) |
| COc1cc(/C=C/C(=O)c2ccc(F)cc2)ccc1Oc1nc(Nc2ccc(F)cc2)nc(N(C)C)n1 | 28.5% | 88.6% | 68.5% | 2.33% (active) | 16.6% | 30.2% | 89% | 61% | 28% |
| N#Cc1c(NC(=O)c2ccc(C(F)(F)F)cc2)sc2c1CCC(O)=C2 | 22.9% | 58.7% | -33.8% (active) | 17.1% | 9.26% (active) | 23.9% | 47.3% | 18.2% | -31.9% (active) |
| CC(C)c1ccc(C(=O)Nc2sc3c(c2C(N)=O)CCC(=O)C3=O)cc1 | 80.3% | 107% | 91.4% | 105% | 79.3% | 91.9% | 119% | 98.6% | 94.8% |
| CC1=N/C(=C\c2ccc(N(C)C)cc2)C(=O)N1CCc1ccc(S(N)(=O)=O)cc1 | 83.2% | 92.7% | 110% | 112% | 91.8% | 94.3% | 97.5% | 104% | 110% |
| CN(C(=O)c1ccc(C(F)(F)F)cc1C(F)(F)F)c1sc2c(c1C#N)CCC(=O)C2 | 1.04% (active) | 20.8% | 101% | 18.9% | 85.8% | 25.2% | 94.4% | 74.3% | 51.9% |
| O=C(Nc1nc2ccc([N+](=O)[O-])cc2s1)Nc1ccccc1I | -16.7% (active) | -18.9% (active) | -7.59% (active) | 7.65% (active) | -13.9% (active) | -18.8% (active) | 4.48% (active) | 2.86% (active) | -25.8% (active) |
| COc1ccc(C=CC(=O)c2ccc(-n3c(C)nc4c(cnn4-c4ccccc4)c3=O)cc2)cc1 | 34.7% | 45% | 11.2% | 75.1% | 8.3% (active) | 9.71% (active) | 86.8% | 31.6% | 11.3% |
| O=C(CN1CCN(c2ncnc3c2cnn3-c2ccccc2)CC1)Nc1nncs1 | 27.9% | -85.9% (active) | 7.14% (active) | -23.9% (active) | 16.1% | 8.23% (active) | 59.7% | 4.55% (active) | -39.8% (active) |
| COc1ccc([C@H]2C(C(=O)c3ccc(Cl)cc3)C3(N[C@@H]2c2ccccc2)C(=O)Nc2ccc(Br)cc23)cc1 (some centres not stated) | 21.2% | 21.9% | -36.6% (active) | 7.87% (active) | -7.25% (active) | 1.73% (active) | -41% (active) | -5.82% (active) | -7.76% (active) |
| CC(=O)Nc1ccc(-c2cn(-c3cccc(C(=O)Nc4ccc(F)c(C(F)(F)F)c4)c3)nn2)cn1 | 88.2% | 103% | 59.7% | -8.11% (active) | 4.2% (active) | 14.7% | 62% | 28.4% | 42.8% |
| C=C[C@H]1[C@H](O[C@@H]2OC(CO)[C@@H](O)[C@H](O)C2OC(=O)c2c(O)cc(O)cc2-c2cccc(O)c2)OC=C2C(=O)OCC[C@H]21 (some centres not stated) | 99.3% | 94.8% | 102% | 105% | 93.5% | 94.4% | 106% | 103% | 96.5% |
| CN(C)c1nc(NCCNS(=O)(=O)c2ccc(C(=O)/C=C/c3ccccc3)cc2)nc(Nc2ccc(F)cc2)n1 | 25.6% | 24.9% | 4.21% (active) | -4.39% (active) | -82.8% (active) | -53% (active) | -75.7% (active) | -78.4% (active) | 1.47% (active) |
| COc1nccnc1NS(=O)(=O)c1ccc(NC2=C(Cl)C(=O)c3nc(C)ccc3C2=O)cc1 | 101% | 101% | 103% | 115% | 108% | 92% | 103% | 111% | 9.69% (active) |
